A549 tox: kills or reduces viability of A549 cells in Nrf2 counter-screen; A549 ARE-Fluc cells, CellTiter-Fluor viability, 18-24 h; Potency, µM (highest dose often 46 µM), for the others: top-dose activity change, negative = cytotoxicity, most hits filed as inhibitors; 390,000 compounds, 0.16% hits; AID 504648; further: on the % scale 0 is the no-effect control and ±100 the full control effect
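A549 ARE_Fluc cells in 5% FBS OPTI-MEM were exposed to compounds in concentration-response for 18-24 h at 37 deg C. Viability was read by CellTiter-Fluor fluorescence (Ex 405/Em 525) after 30 min, before the luciferase read.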
Nrf2 inh: inhibitors of Nrf2 signaling. 360,000 compounds, 2.1% hits. AID 504444. Potency, µM (series often up to 46 µM), inactives show top-dose activity change, negative = inhibition, actives largely listed as inhibitors. A549 ARE-Fluc reporter, luciferase luminescence, 18-24 h; further: on the % scale 0 is the no-effect control and ±100 the full control effect; nearly all actives have a fitted effect of over 60% in size
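Two sequential reads on A549 ARE_Fluc cells exposed to compound for 18-24 h: a CellTiter-Fluor fluorescence read for viability, then a luciferase luminescence read for Nrf2/ARE activity.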
Rango complex inh: prevents formation of the Rango-importin beta complex | Rango CFP/YFP FRET sensor + importin beta, 45 min | Q14974 | AID 540263 | Potency, µM (doses to about 92.2 µM), for inactives: top-dose inhibition of complex formation | 340,000 compounds, 0.031% hits; calls by dose curve;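 further: 0% = DMSO wells and 100% = buffer wells lacking importin beta; nearly all actives have a fitted effect of over 15% in size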
Target sequence (Q14974 whole entry, looked up): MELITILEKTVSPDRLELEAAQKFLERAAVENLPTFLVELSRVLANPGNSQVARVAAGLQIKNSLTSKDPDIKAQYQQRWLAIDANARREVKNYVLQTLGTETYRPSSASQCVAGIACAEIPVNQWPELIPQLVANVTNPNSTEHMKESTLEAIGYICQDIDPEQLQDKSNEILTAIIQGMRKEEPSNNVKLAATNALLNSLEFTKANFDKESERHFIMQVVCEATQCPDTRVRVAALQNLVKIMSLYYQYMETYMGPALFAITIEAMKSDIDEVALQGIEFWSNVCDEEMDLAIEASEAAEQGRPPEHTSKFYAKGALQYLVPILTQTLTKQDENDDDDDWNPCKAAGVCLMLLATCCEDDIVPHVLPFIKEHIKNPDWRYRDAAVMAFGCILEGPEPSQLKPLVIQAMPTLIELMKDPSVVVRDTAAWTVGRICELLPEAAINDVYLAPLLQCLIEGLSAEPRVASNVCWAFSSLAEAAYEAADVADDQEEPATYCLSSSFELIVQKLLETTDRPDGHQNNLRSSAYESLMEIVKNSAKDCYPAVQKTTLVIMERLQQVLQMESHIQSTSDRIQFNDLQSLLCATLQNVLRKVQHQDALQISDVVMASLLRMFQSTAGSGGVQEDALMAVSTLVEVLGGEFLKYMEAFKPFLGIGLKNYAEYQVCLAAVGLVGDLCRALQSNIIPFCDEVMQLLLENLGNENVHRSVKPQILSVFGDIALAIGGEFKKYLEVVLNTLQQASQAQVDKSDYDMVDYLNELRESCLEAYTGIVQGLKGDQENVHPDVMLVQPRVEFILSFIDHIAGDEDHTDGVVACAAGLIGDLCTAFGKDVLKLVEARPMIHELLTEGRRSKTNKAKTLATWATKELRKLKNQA
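FRET biosensor Rango (snurportin 1 IBB between N-terminal EYFP and C-terminal Cerulean), 50 nM in PBS/1 mM DTT/0.02% Tween-20/0.1% BSA, preincubated 5 min RT with compound; 0.125 microM importin beta added, 45 min RT, CFP/YFP FRET ratio read.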
Rango dissoc inh: prevents RanGTP from dissociating the Rango-importin beta complex; AID 540253; Potency, µM (doses to about 46.1 µM), without a hit: top-dose activity change, negative = inhibition; 340,000 compounds, 0.071% hits; Biochemical FRET Rango-importin beta, RanGTP-induced dissociation; O95149+P62826; calls by dose curve; further: % of control where 0% means no effect; nearly all actives have a fitted effect of over 45% in size
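Rango (0.1 uM)–importin beta (0.25 uM) complex; RanGTP-RCC1 trigger; 45 min RT; CFP/YFP FRET read.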
Nrf2 ARE act: activators of Nrf2 (ARE) signaling | AREc32 ARE-luciferase reporter (MCF7-derived line), luminescence, 24 h | Potency, µM (top dose mostly 46.1 µM), for the others: at the highest dose activation, actives largely listed as activators | 410,000 compounds, 0.31% hits; further: % of control where 0% means no effect; nearly all actives have a fitted effect of over 65% in size
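Each well held 1000 AREc32 cells, which were incubated with compound for 24 hr at 37 deg C after overnight attachment, and ARE reporter activity was quantified by firefly luciferase luminescence.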
Active calls of the source: *; [ ] = remark or other dose. Rows were chosen to be rich in hits. Some 2.3% of all compounds tested hit in one or more screens of this group. Unless noted, the call rests on the fitted dose curve; in most records, active means well fitted curve in the direction sought with a large enough effect; inconclusive means small, poorly fitted or top-dose-only effect, or another doubt; inactive means no such curve, though single readings can be large; an effect the other way counts as inactive or inconclusive. Potency means the concentration at half of the fitted maximal effect.

`COC(=O)c1ccccc1OC(=O)c1ccc(Br)o1` gave A549 tox 12%, Rango complex inh inconclusive, Rango dissoc inh 2% and Nrf2 ARE act 0%.
Cc1sc2ncnc(N3CCN(S(=O)(=O)c4ccc(Br)cc4)CC3)c2c1C was read as A549 tox -7%, Nrf2 inh 12µM*, Rango complex inh -1%, Rango dissoc inh 1% and Nrf2 ARE act 0%.
`Cc1cc(NC(=O)CCl)no1` gave A549 tox inconclusive, Nrf2 inh 16µM*, Rango complex inh inconclusive, Rango dissoc inh -7% and Nrf2 ARE act inconclusive.
For Cn1nc(-c2ccccc2)nc2c(=O)n(C)c(=O)nc1-2 the results were A549 tox 3.7µM* and Nrf2 inh 2.6µM*.
COc1ccc(OCC(=O)N2CCN(Cc3nc4cc([N+](=O)[O-])ccc4n3C)CC2)cc1 was read as A549 tox -20%, Nrf2 inh 23µM*, Rango complex inh 1%, Rango dissoc inh -10% and Nrf2 ARE act 6%.
Screening CN1[C@@H]2CC(OC(=O)[C@H](CO)c3ccccc3)C[C@H]1[C@@H]1O[C@@H]12 (stereo partly specified) returned A549 tox -1%, Nrf2 inh 4%, Rango complex inh inconclusive, Rango dissoc inh -12% and Nrf2 ARE act 0%.
Screening CCOP(=O)(OCC)/C(C#N)=C/c1cc(OC)ccc1OC returned A549 tox 0%, Nrf2 inh -17%, Rango complex inh inconclusive, Rango dissoc inh inconclusive and Nrf2 ARE act 4%.
Screening COc1ccc(Cc2nccc3cc(OC)c(OC)cc23)cc1OC returned A549 tox 2%, Nrf2 inh 15µM*, Rango complex inh 4%, Rango dissoc inh -11% and Nrf2 ARE act 7%.
CCN(CC)c1ccc(NC(=O)c2cccc(C)c2)cc1S(=O)(=O)Nc1ccccc1OC was read as A549 tox 9%, Nrf2 inh inconclusive, Rango complex inh 1%, Rango dissoc inh -9% and Nrf2 ARE act 0%[9.22 µM].
Cc1cc(N2CCCCC2)nc2ccc(NC(=O)/C=C/c3ccc(OC(C)C)cc3)cc12 was read as A549 tox -9%, Nrf2 inh inconclusive and Nrf2 ARE act 0%.
CNC(=O)Oc1ccc(-c2cn3cc(C)ccc3n2)cc1 was read as A549 tox inconclusive, Nrf2 inh 1.2µM*, Rango complex inh 3%, Rango dissoc inh 1% and Nrf2 ARE act -3%.
For CC(C)c1oc(=O)cc2c1[C@@H](O)[C@H]1OC(=O)[C@@]3(C)CC[C@@H](O)[C@@]2(C)C13 (stereo partly specified) the results were A549 tox inconclusive, Nrf2 inh 18µM*, Rango complex inh 1%, Rango dissoc inh -14% and Nrf2 ARE act -3%.
Screening COc1cc2c(ccc3c4cc(OC)c(OC)cc4c[n+](C)c23)cc1O returned A549 tox -11%, Nrf2 inh inconclusive, Rango complex inh 1%, Rango dissoc inh -13% and Nrf2 ARE act 5%.
CN1CC[C@@]2(C)c3cc(O)ccc3N(C)[C@@H]12 was read as A549 tox 23µM*, Nrf2 inh -4%, Rango complex inh inconclusive, Rango dissoc inh 26% and Nrf2 ARE act -2%.
For Cc1ccccc1-n1c(/C=C/c2c(C)[nH]c3ccccc23)nc2ccccc2c1=O the results were A549 tox inconclusive, Nrf2 inh 21µM* and Nrf2 ARE act -2%.
`CC(C)c1oc(=O)cc2c1[C@@H](O)[C@H]1OC(=O)[C@@]3(C)C[C@@H](O)[C@@H](O)[C@@]2(C)C13` (stereo partly specified) gave A549 tox inconclusive, Nrf2 inh 18µM*, Rango complex inh 3%, Rango dissoc inh inconclusive and Nrf2 ARE act -2%.
Screening N=C1/C(=C/c2ccc(OC(=O)c3ccco3)cc2)C(=O)N=C2SC=CN12 returned A549 tox 0%, Nrf2 inh -2%, Rango complex inh inconclusive, Rango dissoc inh inconclusive and Nrf2 ARE act 7%.
Screening CCOc1ccc(CCNC(=O)c2cnc3sc(N4CCCC4)nn3c2=O)cc1 returned A549 tox -15%, Nrf2 inh 12µM* and Nrf2 ARE act -1%.
For CCn1cc2nc(SCc3c(F)cccc3Cl)n(CCc3ccccc3)c(=O)c2n1 the results were A549 tox -24%, Nrf2 inh inconclusive and Nrf2 ARE act -1%.
Screening COC(=O)C1=C(c2ccc(-c3ccccc3)c(F)c2)C[C@@H]2CC[C@H]1N2C(=O)NC1Cc2ccccc2C1 returned A549 tox -19%, Nrf2 inh inconclusive, Rango complex inh -8%, Rango dissoc inh 1% and Nrf2 ARE act 4%.
Screening CCn1nc(-c2ccccc2)nc2c(=O)n(C)c(=O)nc1-2 returned A549 tox 4.1µM*, Nrf2 inh 2.9µM*, Rango complex inh 15%, Rango dissoc inh inconclusive and Nrf2 ARE act -2%.
Cc1cc(-c2nc3ncccc3o2)ccc1NC(=O)c1ccccc1Br was read as A549 tox -24%, Nrf2 inh inconclusive and Nrf2 ARE act 0%.
For O=C(Oc1ccc2ccc(OC(=O)N3CCCCCC3)cc2c1)N1CCCCCC1 the results were A549 tox -6%, Nrf2 inh inconclusive, Rango complex inh 1%, Rango dissoc inh -12% and Nrf2 ARE act 2%.
Screening COC(=O)c1ccc(CSc2nc3c(cnn3-c3ccc(C)cc3)c(=O)[nH]2)o1 returned A549 tox -1%, Nrf2 inh 23µM*, Rango complex inh 2%, Rango dissoc inh 5% and Nrf2 ARE act 0%.
`O=C(NCc1cccnc1)Nc1ccccc1Cl` gave A549 tox 5%, Nrf2 inh 5%, Rango complex inh -3%, Rango dissoc inh 8% and Nrf2 ARE act 0%.
For Cc1ccc(C)c(CN2C(=O)c3ccccc3S(=O)(=O)c3ccc(C(=O)N4CCCCCC4)cc32)c1 the results were A549 tox -28%, Nrf2 inh 21µM* and Nrf2 ARE act 5%.
Cc1nc2c(=O)n(C)c(=O)nc-2n(C)n1 was read as A549 tox 1.6µM*, Nrf2 inh 2.3µM*, Rango complex inh 0%, Rango dissoc inh -6% and Nrf2 ARE act -3%.
Screening COC(=O)c1ccc(COc2cc(C)cc3oc(=O)c4c(c23)CCCC4)o1 returned A549 tox 7%, Nrf2 inh inconclusive, Rango complex inh 0%, Rango dissoc inh -6% and Nrf2 ARE act 0%.
Screening COc1cc(-c2nc3ccc(Cl)cn3c2Nc2ccc3c(c2)OCCO3)ccc1O returned A549 tox -18%, Nrf2 inh inconclusive and Nrf2 ARE act 20%.
For C[C@H]1CCC[C@@H](O)CCC/C=C/c2cc(O)cc(O)c2C(=O)O1 the results were A549 tox -8%, Nrf2 inh inconclusive, Rango complex inh 5%, Rango dissoc inh -1% and Nrf2 ARE act 0%.
